What all share (test): Confirmatory Screen for Target Class Profiling of Small Molecule Inhibitors of Methyltransferases (AID 1745852); as to activity change, negative = inhibition: % is scaled to controls: 0 for no effect and ±100 for the full control effect
The target in test [1] is Catechol O-methyltransferase (Homo sapiens) (UniProt P21964). Conditions: MTase-Glo luminescence, SAH detection, recombinant enzyme; measured here: COMT max response; stronger effect = lower value.
Test [2] concerns the target Guanidinoacetate N-methyltransferase (Homo sapiens) (UniProt Q14353). Conditions: MTase-Glo luminescence, SAH detection, recombinant enzyme; activity change, negative = inhibition: at 57.3 µM (top of the series) unless noted; series mostly up to 57.3 µM.
The target in test [3] is Nicotinamide N-methyltransferase (Homo sapiens) (UniProt P40261). Conditions: MTase-Glo luminescence, SAH detection, recombinant enzyme; measured here: NNMT max response; stronger effect = lower value.
Chain of Nicotinamide N-methyltransferase (Homo sapiens) (P40261 whole entry, looked up): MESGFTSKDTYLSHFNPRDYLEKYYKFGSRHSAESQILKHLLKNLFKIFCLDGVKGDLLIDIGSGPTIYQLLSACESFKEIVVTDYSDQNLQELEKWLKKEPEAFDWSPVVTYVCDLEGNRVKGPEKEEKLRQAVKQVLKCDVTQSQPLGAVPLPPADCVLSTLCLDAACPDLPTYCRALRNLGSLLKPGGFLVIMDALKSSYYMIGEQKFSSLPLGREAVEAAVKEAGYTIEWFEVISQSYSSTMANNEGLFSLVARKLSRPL
For test [4], the target named is Phenylethanolamine N-methyltransferase (Homo sapiens) (UniProt P11086). Conditions: MTase-Glo luminescence, SAH detection, recombinant enzyme; measured here: PNMT max response; stronger effect = lower value.
Chain of Phenylethanolamine N-methyltransferase (Homo sapiens) (P11086 whole entry, looked up): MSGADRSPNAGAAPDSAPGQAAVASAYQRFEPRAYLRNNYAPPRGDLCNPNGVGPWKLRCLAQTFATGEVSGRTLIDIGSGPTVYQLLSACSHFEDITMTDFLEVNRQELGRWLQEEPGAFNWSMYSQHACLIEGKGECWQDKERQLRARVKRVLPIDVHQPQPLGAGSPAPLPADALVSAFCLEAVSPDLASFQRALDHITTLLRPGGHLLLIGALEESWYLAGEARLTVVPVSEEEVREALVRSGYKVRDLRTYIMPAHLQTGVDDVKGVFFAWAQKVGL

Activity calls are given as the source filed them. Calls follow the shape of the full dose curve.
Potency is read from the fitted curve at half-maximal effect.

Chain of Catechol O-methyltransferase (Homo sapiens) (P21964 whole entry, looked up): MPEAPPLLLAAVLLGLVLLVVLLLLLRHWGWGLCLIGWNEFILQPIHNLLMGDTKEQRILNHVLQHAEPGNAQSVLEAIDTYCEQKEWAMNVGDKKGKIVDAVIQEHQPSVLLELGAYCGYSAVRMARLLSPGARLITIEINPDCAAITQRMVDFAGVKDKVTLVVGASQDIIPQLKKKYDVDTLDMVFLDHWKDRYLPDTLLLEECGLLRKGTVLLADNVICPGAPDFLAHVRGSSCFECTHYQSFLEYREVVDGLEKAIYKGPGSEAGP

On to `CNC(=O)NCCc1ncc(C)n1C1CCCCCCC1`, for which the activity in test [1] was 1.76%; in test [3] it was -4.6%; in test [4], -0.137%. Further, in test [2], the activity change, negative = inhibition came to 2.65%.
`COc1ccc(OC)c2c1cc1n2CC(C)(C(=O)NC2CCCCC2)N(Cc2cccnc2)C1=O` (stereo not given): the activity in test [1] is -8.96%; in test [3] it was -28.2%; in test [4] it was -10.7%. Further, the activity change, negative = inhibition in test [2] is -5.74%.
For the compound `Cc1cccc(-c2nnc3n(CCc4ccccc4)c(=O)c4ccccc4n23)c1`, the activity in test [1] is -4.01%; in test [3] it was -11.5%; in test [4], -10%. For the same compound, the Potency entry in test [2] is “inactive”.
With `CCOCCCN1C(=O)c2cc3c(OC)ccc(OC)c3n2CC1(C)C(=O)NC1CCCCC1` (stereo not given), the activity was -8.08% in test [1], -17.7% in test [3] and -10.4% in test [4]. Also, the activity change, negative = inhibition in test [2] is -4.76%.
Take `O=C(Cn1ccc2cc(S(=O)(=O)N3CCCCC3)ccc21)NCCCN1CCCCC1`: the figures for the activity in test [1], in test [3] and in test [4] were -5.54%, -8.24% and -7.19%, respectively. Further, the activity change, negative = inhibition in test [2] was -0.43%.
As for `COc1cccc(-c2ccccc2NC(=O)C2CCN(CC=C(C)C)CC2)c1`, the activity in test [1] was 0.831%; in test [3], -3.23%; in test [4], -3%. Moreover, the activity change, negative = inhibition in test [2] is 3.69%.
Taken in the same sequence, the figures for `c1ccc(CNc2cc(-c3cc(N4CCCCC4)ncn3)c3cc[nH]c3n2)nc1` were -16.9%, -28.9%, -32% and -13.9%.
Consider `CC(=O)Nc1cc(-c2cc(C(=O)NCc3cccnc3)c3c(c2)N(C)CCO3)ccn1`, for which the results for the activity in test [1], in test [3] and in test [4] were -17.6%, -4.98% and -28.5%, respectively. The activity change, negative = inhibition in test [2] was -8.39% [at 85.7 µM].
As for `Cc1cc(NS(=O)(=O)c2ccc3[nH]c(=O)[nH]c3c2)ccc1Br`, the activity is 1.24% in test [1], -14.5% in test [3] and -63.7% in test [4]. Further, the activity change, negative = inhibition in test [2] was 0.289%.
In the case of `Cc1ccc([C@@H]2CN(c3cc(N4CCC(O)CC4)ncn3)C[C@H]2N(C)C)cc1`, the activity in test [1] was -2.09%; in test [3], -5.73%; in test [4], -0.207%. Moreover, the activity change, negative = inhibition in test [2] is -0.694%.
For the compound `O=C(NCc1cccc(Cl)c1)c1sc(=S)n2c1[nH]c(=O)c1cc3c(cc12)OCO3`, the activity is -21.3% in test [1], -63.2% in test [3] and -39.9% in test [4]. Moreover, in test [2], the Potency was 27.1 µM (active).
For `COc1ccc(OC)c(NC(=O)c2sc(=S)n3c2[nH]c(=O)c2ccc(Cl)cc23)c1`, the activity in test [1] was -83.1%; in test [3], -72.9%; in test [4] it was -84.9%. The Potency in test [2] was 24.1 µM (active).
Take `CC1CCN(CCCNC(=O)C2CCc3sc(C(=O)N4CCCC4)cc3C2)CC1` (stereo not given): the activity in test [1] is 4.14%; in test [3], -0.224%; in test [4], 4.65%. Also, the activity change, negative = inhibition in test [2] came out at 6.27%.
As for `CCNc1nc2c(s1)C(c1cccc(F)c1)CC(=O)N2` (stereo not given), the activity was -12.6% in test [1], -25% in test [3] and -19.2% in test [4]. Further, the Potency in test [2] was 42.9 µM (active).
Regarding `CC(=O)NC1CC2(CCN(Cc3ccc(O)cc3)CC2)c2ccccc21` (stereo not given), the activity in test [1] stood at 6.67%; in test [3], 12.2%; in test [4], 5.3%. In addition, in test [2], the activity change, negative = inhibition came to 7.28% [at 85.7 µM].
The corresponding values for `Cn1ccc2c(C(=O)NCCc3cnc[nH]3)nc(-c3ccc(N4CCOCC4)cc3)cc21` are -6.99%, 2.75%, -6.64% and -0.183% [at 85.7 µM].
For `COc1ccc(CCNC(=O)c2ccc3c(=O)nc4c(-c5cccc(F)c5)n[nH]n4c3c2)cc1OC`, the activity in test [1] was -16%; in test [3] it was -27.1%; in test [4] it was -14.6%. Besides, the Potency in test [2] is 10.8 µM (active).
On to `CC1CCN(CCCNC(=O)CCc2nnc3n(Cc4ccccc4Cl)c(=O)c4ccccc4n23)CC1`, for which the activity in test [1] is -11.4%; in test [3] it was -14.4%; in test [4] it was -7.41%. Also, the activity change, negative = inhibition in test [2] was -3.45%.
The corresponding values for `O=c1c2ccccc2n2c(-c3ccc(F)c(F)c3)nnc2n1Cc1ccccc1Cl` are -2.11%, -2.95%, -3.63% and 0%.
For `CC(C)Cn1c(=O)c2ccccc2n2c(=O)n(CC(=O)c3cccc(Cl)c3)nc12`, the activity in test [1] is -9.22%; in test [3], -38.9%; in test [4], -8.68%. Besides, the activity change, negative = inhibition in test [2] was -5.46%.
The corresponding values for `COc1ccc(-c2[nH]ncc2CN2CC[C@H]3CC[C@@H](C2)N3)cc1` are 11.4%, 10.4%, 7.25% and 7.93%.
Taken in the same sequence, the figures for `CC1CCCCN1CCCNC(=O)Cn1ccc2cc(S(=O)(=O)N3CCCCC3)ccc21` (stereo not given) were 1.36%, 0.0396%, -0.622% and 0%.
With `CC1CCCCN1CCNC(=O)Cn1ccc2cc(S(=O)(=O)N3CCCCC3)ccc21` (stereo not given), the activity in test [1] was 0.614%; in test [3], -0.249%; in test [4] it was -1.89%. In test [2], the activity change, negative = inhibition amounted to 0%.
As for `CNc1cc(C2CC(NC(=O)COc3ccc(Cl)cc3C)C2)nc(N)n1` (stereo not given), the activity in test [1] is 7.09%; in test [3], -5.16%; in test [4], 6.12%. Moreover, the activity change, negative = inhibition in test [2] was 2.13%.
Turning to `Cc1ccc(C(=O)O)c2c1N[C@H](c1cccc(Cl)c1)C1CC=CC21` (stereo not given in full), the activity in test [1] stood at 2.41%; in test [3], 3.29%; in test [4], 2.81%. Further, the Potency result in test [2] was “inactive”.
For `O=C(CCc1nnc2n(CCc3ccccc3)c(=O)c3ccccc3n12)N1CCC(N2CCCCC2)CC1`, the activity is 4.18% in test [1], -3.96% in test [3] and 0% in test [4]. The activity change, negative = inhibition in test [2] is 0.438%.
For the compound `CC1(C)[C@H](Cc2cc(-c3ccccc3)on2)C[C@@H]1NCC1CC1`, the activity in test [1] was 1.83%; in test [3], -6.44%; in test [4], -13.1%. In addition, in test [2], the activity change, negative = inhibition is -0.152% [at 85.7 µM].
The corresponding values for `O=C(OCc1ccccc1)N1CCOCC12CCN(Cc1c[nH]c3ccccc13)CC2` are 6.86%, 5.55%, 1.46% and 9.15% [at 85.7 µM].
Consider `COc1ccc2nc([C@H]3CCN(C4CCCCC4)C3)[nH]c2c1`, for which the activity in test [1] is -5.45%; in test [3], -3.99%; in test [4] it was -4.21%. Besides, the activity change, negative = inhibition in test [2] worked out at 4.16% [at 85.7 µM].
On to `Cc1c(C(=O)O)ccc2c1N[C@@H](c1cccc(C(F)(F)F)c1)[C@H]1CC=C[C@@H]21`, for which the activity in test [1] was -4.24%; in test [3], -5.85%; in test [4], -7.15%. For the same compound, the activity change, negative = inhibition in test [2] was -0.164%.
